# Assay results as given in PubChem BioAssay (EPA / NIEHS).
# Active and inactive are the calls of the source. How the source made its calls: active means hit-call score of the fitted dose curve at least 0.9, where 1 is the maximum; inactive means score below 0.9.
# Tests used:
# [1] = read-out: Interleukin-6 (IL6), IL6 (gene 3569); assay: BSK_CASM3C_IL6: BioMAP Diversity Plus: CASM3C Assay for Interleukin-6 (IL6) Biomarker Activity for (AID 2283040); details: primary human coronary artery smooth muscle cells; actives raise or lower the signal
# [2] = read-out: Tissue plasminogen activator (tPA), PLAT (gene 5327); assay: BSK_BE3C_tPA: BioMAP Diversity Plus: BE3C Assay for Tissue plasminogen activator (tPA) Biomarker Activity (AID 2283041); details: primary human bronchial epithelial cells; actives raise or lower the signal;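 on outcome: tPA level quantified by ELISA one day after compound addition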
# In short: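 Using human lung primary bronchial epithelial cells, tPA was measured by ELISA 24 h after dosing; data fitted relative to DMSO.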
# [3] = read-out: Interleukin-8 (IL8), CXCL8 (gene 3576); assay: BSK_CASM3C_IL8: BioMAP Diversity Plus: CASM3C Assay for Interleukin-8 (IL8) Biomarker Activity (AID 2283042); details: primary human coronary artery smooth muscle cells; actives raise or lower the signal;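 further: IL-8 protein level quantified by ELISA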
# [4] = read-out: Human Leukocyte Antigen - DR isotype (HLADR), HLA-DRA (gene 3122); assay: BSK_CASM3C_HLADR: BioMAP Diversity Plus: CASM3C Assay for Human Leukocyte Antigen - DR isotype (HLADR) Biomarker Activity (AID 2283043); details: primary human coronary artery smooth muscle cells; actives raise or lower the signal;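 further: cell-surface HLA-DR protein level quantified by ELISA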
# [5] = read-out: Macrophage colony-stimulating factor (MCSF), CSF1 (gene 1435); assay: BSK_CASM3C_MCSF: BioMAP Diversity Plus: CASM3C Assay for Macrophage colony-stimulating factor (MCSF) Biomarker Activity (AID 2283044); details: primary human coronary artery smooth muscle cells; actives raise or lower the signal;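 further: M-CSF protein amount quantified by ELISA after 24 h exposure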
# [6] = read-out: Low-density lipoprotein receptor (LDLR), LDLR (gene 3949); assay: BSK_CASM3C_LDLR: BioMAP Diversity Plus: CASM3C Assay for Low-density lipoprotein receptor (LDLR) Biomarker Activity (AID 2283045); details: primary human coronary artery smooth muscle cells; actives raise or lower the signal;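 further: LDLR protein level on the cell surface quantified by ELISA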
# [7] = read-out: Monocyte Chemoattractant Protein-1 (MCP1), CCL2 (gene 6347); assay: BSK_CASM3C_MCP1: BioMAP Diversity Plus: CASM3C Assay for Monocyte Chemoattractant Protein-1 (MCP1) Biomarker Activity (AID 2283046); details: primary human coronary artery smooth muscle cells; actives raise or lower the signal;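 further: MCP-1 level quantified by ELISA 24 h after dosing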
# [8] = BSK_CASM3C_Proliferation: Cell Proliferation Assessment in the BioMAP Diversity Plus: CASM3C Assay (AID 2283047); details: primary human coronary artery smooth muscle cells;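 further: sulforhodamine B total protein stain as relative cell number at 560 nm; sub-confluent cells exposed 48 h before staining; fitted both ways against DMSO so gain or loss of cell number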
# [9] = read-out: Monokine induced gamma interferon (MIG), CXCL9 (gene 4283); assay: BSK_CASM3C_MIG: BioMAP Diversity Plus: CASM3C Assay for Monokine induced gamma interferon (MIG) Biomarker Activity (AID 2283048); details: primary human coronary artery smooth muscle cells; actives raise or lower the signal;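 further: MIG protein level measured by ELISA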
# [10] = read-out: serum amyloid A (SAA), SAA1 (gene 6288); assay: BSK_CASM3C_SAA: BioMAP Diversity Plus: CASM3C Assay for serum amyloid A (SAA) Biomarker Activity (AID 2283049); details: primary human coronary artery smooth muscle cells; actives raise or lower the signal;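 further: SAA protein level quantified by ELISA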
# [11] = BSK_CASM3C_SRB: Viability Assessment in the BioMAP Diversity Plus: CASM3C Assay (AID 2283050); details: primary human coronary artery smooth muscle cells;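 further: total protein by SRB staining as cytotoxicity measure in parallel cultures; cells exposed to compound for 24 h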
# [12] = read-out: Thrombomodulin, THBD (gene 7056); assay: BSK_CASM3C_Thrombomodulin: BioMAP Diversity Plus: CASM3C Assay for Thrombomodulin Biomarker Activity (AID 2283051); details: primary human coronary artery smooth muscle cells; actives raise or lower the signal;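 further: thrombomodulin protein level measured by ELISA 24 h after dosing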
# [13] = read-out: Tissue Factor, F3 (gene 2152); assay: BSK_CASM3C_TissueFactor: BioMAP Diversity Plus: CASM3C Assay for Tissue Factor Biomarker Activity (AID 2283052); details: primary human coronary artery smooth muscle cells; actives raise or lower the signal;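 further: cell surface tissue factor protein level read by ELISA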
# [14] = read-out: Interferon-gamma inducible Protein 10 (IP10), CXCL10 (gene 3627); assay: BSK_hDFCGF_IP10: BioMAP Diversity Plus: hDFCGF Assay for Interferon-gamma inducible Protein 10 (IP10) Biomarker Activity (AID 2283053); details: primary human foreskin fibroblasts; actives raise or lower the signal
# In short: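 Chemical-treated human skin fibroblasts (primary) were sampled at 24 h for IP-10 by ELISA. Both increases and decreases relative to DMSO were scored.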
# [15] = read-out: Urokinase-type plasminogen activator receptor (uPAR), PLAUR (gene 5329); assay: BSK_CASM3C_uPAR: BioMAP Diversity Plus: CASM3C Assay for Urokinase-type plasminogen activator receptor (uPAR) Biomarker Activity (AID 2283054); details: primary human coronary artery smooth muscle cells; actives raise or lower the signal;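 further: cell-surface uPAR protein level quantified by ELISA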
# [16] = read-out: Vascular cell adhesion molecule 1 (VCAM1), VCAM1 (gene 7412); assay: BSK_CASM3C_VCAM1: BioMAP Diversity Plus: CASM3C Assay for Vascular cell adhesion molecule 1 (VCAM1) Biomarker Activity (AID 2283055); details: primary human coronary artery smooth muscle cells; actives raise or lower the signal;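 further: VCAM-1 protein level quantified by ELISA on the cells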
# [17] = read-out: Collagen III, COL3A1 (gene 1281); assay: BSK_hDFCGF_CollagenIII: BioMAP Diversity Plus: hDFCGF Assay for Collagen III Biomarker Activity (AID 2283056); details: primary human foreskin fibroblasts; actives raise or lower the signal
# In short: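 Cells: human foreskin fibroblasts, primary. Dosing followed by 24 h incubation, then ELISA for collagen III. Both increases and decreases scored relative to DMSO.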
# [18] = read-out: Epidermal growth factor receptor (EGFR), EGFR (gene 1956); assay: BSK_hDFCGF_EGFR: BioMAP Diversity Plus: hDFCGF Assay for Epidermal growth factor receptor (EGFR) Biomarker Activity (AID 2283057); details: primary human foreskin fibroblasts; actives raise or lower the signal
# In short: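 Cell-based multiplexed assay in primary human foreskin fibroblasts. EGFR is read by ELISA 24 h after treatment and compared with DMSO controls.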
# [19] = read-out: Interleukin-8 (IL8), CXCL8 (gene 3576); assay: BSK_hDFCGF_IL8: BioMAP Diversity Plus: hDFCGF Assay for Interleukin-8 (IL8) Biomarker Activity (AID 2283058); details: primary human foreskin fibroblasts; actives raise or lower the signal
# In short: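 IL-8 levels from compound-treated primary human fibroblasts were read by ELISA at 24 h, with DMSO serving as baseline for bidirectional fitting.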
# [20] = BSK_hDFCGF_Proliferation: Cell Proliferation Assessment in the BioMAP Diversity Plus: hDFCGF Assay (AID 2283059); details: primary human foreskin fibroblasts;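 further: curves fitted for both rise and fall of signal versus DMSO baseline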
# In short: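 Primary human foreskin fibroblasts, sub-confluent; […]; 10% TCA fix, 0.1% SRB stain, A560 total protein. Gain/loss fitted bidirectionally vs DMSO control.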
smiles,measurement,setting,value
c1ccc2sc(SSN3CCOCC3)nc2c1,AC50,[1],12 µM (active)
same,AC50,[2],12.5 µM (active)
same,AC50,[3],20 µM (active)
same,AC50,[4],4.62 µM (active)
same,AC50,[5],6.94 µM (active)
same,outcome,[6],inactive
same,AC50,[7],8.56 µM (active)
same,AC50,[8],2.19 µM (active)
same,AC50,[9],15.8 µM (active)
same,AC50,[10],5.46 µM (active)
same,AC50,[11],20 µM (active)
same,outcome,[12],inactive
same,AC50,[13],10.6 µM (active)
same,outcome,[14],inactive
same,AC50,[15],6.71 µM (active)
same,AC50,[16],4.44 µM (active)
same,outcome,[17],inactive
same,AC50,[18],7.7 µM (active)
CC1=CC=C(C(C)C)CC1,outcome,[1],inactive
same,outcome,[2],inactive
same,outcome,[3],inactive
same,outcome,[4],inactive
same,outcome,[5],inactive
same,outcome,[6],inactive
same,outcome,[7],inactive
same,outcome,[8],inactive
same,outcome,[9],inactive
same,outcome,[10],inactive
same,outcome,[11],inactive
same,outcome,[12],inactive
same,outcome,[13],inactive
same,outcome,[14],inactive
same,outcome,[15],inactive
same,outcome,[16],inactive
same,outcome,[17],inactive
same,outcome,[18],inactive
C=CC(=O)OCCCCCCOC(=O)C=C,AC50,[1],14.2 µM (active)
same,outcome,[2],inactive
same,AC50,[3],10.1 µM (active)
same,AC50,[4],10.5 µM (active)
same,AC50,[5],18 µM (active)
same,AC50,[6],20 µM (active)
same,AC50,[7],34 µM (active)
same,AC50,[8],20 µM (active)
same,AC50,[9],23.3 µM (active)
same,outcome,[10],inactive
same,AC50,[11],20 µM (active)
same,outcome,[12],inactive
same,AC50,[13],1.43 µM (active)
same,AC50,[14],2.12 µM (active)
same,AC50,[15],29.4 µM (active)
same,AC50,[16],10.8 µM (active)
same,AC50,[17],7.72 µM (active)
same,outcome,[18],inactive
same,AC50,[19],20 µM (active)
O=C1CCCCCCCCCCCN1,outcome,[1],inactive
same,outcome,[2],inactive
same,outcome,[3],inactive
same,outcome,[4],inactive
same,outcome,[5],inactive
same,outcome,[6],inactive
same,outcome,[7],inactive
same,outcome,[8],inactive
same,outcome,[9],inactive
same,outcome,[10],inactive
same,outcome,[11],inactive
same,outcome,[12],inactive
same,outcome,[13],inactive
same,outcome,[14],inactive
same,outcome,[15],inactive
same,outcome,[16],inactive
same,outcome,[17],inactive
same,outcome,[18],inactive
same,outcome,[20],inactive
CC1(C)CC(O)CC(C)(C)N1[O],outcome,[1],inactive
same,outcome,[2],inactive
same,outcome,[3],inactive
same,outcome,[4],inactive
same,outcome,[5],inactive
same,outcome,[6],inactive
same,outcome,[7],inactive
same,outcome,[8],inactive
same,outcome,[9],inactive
same,outcome,[10],inactive
same,outcome,[11],inactive
same,outcome,[12],inactive
same,outcome,[13],inactive
same,outcome,[14],inactive
same,outcome,[15],inactive
same,outcome,[16],inactive
same,outcome,[17],inactive
same,outcome,[18],inactive
same,outcome,[19],inactive
CC(C)C(=O)OCCc1ccccc1,outcome,[1],inactive
same,outcome,[2],inactive
same,outcome,[3],inactive
same,outcome,[4],inactive
same,outcome,[5],inactive
same,outcome,[6],inactive
same,outcome,[7],inactive
same,outcome,[8],inactive
same,outcome,[9],inactive
same,outcome,[10],inactive
same,outcome,[11],inactive
same,outcome,[12],inactive
same,outcome,[13],inactive
same,outcome,[14],inactive
same,outcome,[15],inactive
same,outcome,[16],inactive
same,outcome,[17],inactive
same,outcome,[18],inactive
same,outcome,[20],inactive
CC(C)[N+](C)(CCOC(=O)C1c2ccccc2Oc2ccccc21)C(C)C,outcome,[1],inactive
same,outcome,[2],inactive
same,outcome,[3],inactive
same,outcome,[4],inactive
same,outcome,[5],inactive
same,outcome,[6],inactive
same,outcome,[7],inactive
same,outcome,[8],inactive
same,outcome,[9],inactive
same,outcome,[10],inactive
same,outcome,[11],inactive
same,outcome,[12],inactive
same,outcome,[13],inactive
same,outcome,[14],inactive
same,outcome,[15],inactive
same,outcome,[16],inactive
same,outcome,[17],inactive
same,outcome,[18],inactive
same,AC50,[20],0.471 µM (active)
